Experimental data taken from PubChem BioAssay AID1159580 (chemical genetic matrix, 2015).
Out of some 5,500 compounds screened, about 2,000 (36%) were called active. Inconclusive results (about 18%) are left out. No stated cut-off is given here; in the data, active means normalized growth mostly below about 0.91 (no sharp cut-off); inconclusive means no clear call, values can overlap the other calls; inactive means mostly above about 0.92. Some of the results follow.

Assay: chemical genetic growth profiling, strain panel (AID 1159580);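 further: tested at 20 µM; growth read once vehicle control cultures reached saturation at 30 °C; 1 = growth at the plate median or of vehicle wells; lower values mean less growth of the strain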
Details: S. cerevisiae deletion strains, growth OD
[1] = locus YAL021C, strain ccr4, active compounds read low
[2] = locus YAL026C, strain drs2, active compounds read low
[3] = locus YAL030W, strain snc1, active compounds read low
[4] = locus YBL061C, strain skt5, active compounds read low
[5] = locus YBR009C, strain hhf1, active compounds read low
[6] = locus YBR023C, strain chs3, active compounds read low
[7] = locus YBR171W, strain sec66, active compounds read low
[8] = locus YBR231C, strain swc5, active compounds read low
[9] = locus YBR279W, strain paf1, active compounds read low
[10] = locus YCL011C, strain gbp2, active compounds read low
[11] = locus YCL016C, strain dcc1, active compounds read low
[12] = locus YCL061C, strain MRC1, active compounds read low
[13] = locus YCL069W, strain vba3, active compounds read low
[14] = locus YCR088W, strain abp1, active compounds read low
[15] = locus YDL005C, strain med2, active compounds read low
[16] = locus YDL040C, strain nat1, active compounds read low
[17] = locus YDR001C, strain nth1, active compounds read low
[18] = locus YDR069C, strain doa4, active compounds read low
[19] = locus YDR137W, strain rgp1, active compounds read low
[20] = locus YDR159W, strain sac3, active compounds read low
[21] = locus YDR297W, strain sur2, active compounds read low
[22] = locus YDR334W, strain swr1, active compounds read low
[23] = locus YDR335W, strain msn5, active compounds read low
[24] = locus YDR392W, strain spt3, active compounds read low
[25] = locus YEL003W, strain gim4, active compounds read low
[26] = locus YEL037C, strain rad23, active compounds read low
[27] = locus YEL061C, strain CIN8 (second series), active compounds read low
[28] = locus YER015W, strain faa2, active compounds read low
[29] = locus YER016W, strain bim1, active compounds read low
[30] = locus YER111C, strain swi4, active compounds read low
[31] = locus YER155C, strain BEM2 (second series), active compounds read low
[32] = locus YFR010W, strain ubp6, active compounds read low
[33] = locus YGL167C, strain pmr1, active compounds read low
[34] = locus YGL173C, strain kem1, active compounds read low
[35] = locus YGL227W, strain vid30, active compounds read low
[36] = locus YGL240W, strain doc1, active compounds read low
[37] = locus YGL253W, strain hxk2, active compounds read low
[38] = locus YHR013C, strain ard1, active compounds read low
[39] = locus YHR027C, strain rpn1, active compounds read low
[40] = locus YHR142W, strain chs7, active compounds read low
[41] = locus YJL092W, strain hpr5, active compounds read low
[42] = locus YJL095W, strain BCK1 (second series), active compounds read low
[43] = locus YJL115W, strain asf1, active compounds read low
[44] = locus YJL129C, strain trk1, active compounds read low
[45] = locus YJL154C, strain vps35, active compounds read low
[46] = locus YJL164C, strain tpk1, active compounds read low
[47] = locus YJL166W, strain qcr8, active compounds read low
[48] = locus YKL160W, strain elf1, active compounds read low
[49] = locus YKR026C, strain gcn3, active compounds read low
[50] = locus YKR091W, strain srl3, active compounds read low
[51] = locus YLL001W, strain dnm1, active compounds read low
[52] = locus YLL026W, active compounds read low
[53] = locus YLL041C, strain sdh2, active compounds read low
[54] = locus YLR027C, strain aat2, active compounds read low
[55] = locus YLR221C, strain rsa3, active compounds read low
[56] = locus YLR258W, strain gsy2, active compounds read low
[57] = locus YLR262C, strain YPT6 (second series), active compounds read low
[58] = locus YLR320W, strain mms22, active compounds read low
[59] = locus YLR342W, strain FKS1, active compounds read low
[60] = locus YLR357W, strain rsc2, active compounds read low
[61] = locus YLR370C, strain arc18, active compounds read low
[62] = locus YLR384C, strain iki3, active compounds read low
[63] = locus YML120C, strain ndi1, active compounds read low
[64] = locus YMR058W, strain fet3, active compounds read low
[65] = locus YMR125W, strain sto1, active compounds read low
[66] = locus YMR129W, active compounds read low
[67] = locus YMR205C, strain PFK2, active compounds read low
[68] = locus YMR231W, strain pep5, active compounds read low
[69] = locus YNL071W, strain lat1, active compounds read low
[70] = locus YNL209W, strain ssb2, active compounds read low
[71] = locus YNL248C, strain rpa49, active compounds read low
[72] = locus YNL322C, strain KRE1 (second series), active compounds read low
[73] = locus YNR049C, strain mso1, active compounds read low
[74] = locus YOR001W, strain rrp6, active compounds read low
[75] = locus YOR070C, strain gyp1, active compounds read low
[76] = locus YOR080W, strain dia2, active compounds read low
[77] = locus YOR083W, strain WHI5, active compounds read low
[78] = locus YOR106W, strain vam3, active compounds read low
[79] = locus YOR265W, strain rbl2, active compounds read low
[80] = locus YOR270C, strain vph1, active compounds read low
[81] = locus YOR290C, strain snf2, active compounds read low
[82] = locus YPL051W, strain arl3, active compounds read low
[83] = locus YPL078C, strain atp4, active compounds read low
[84] = locus YPL106C, strain sse1, active compounds read low
[85] = locus YPL240C, strain hsp82, active compounds read low

Measured: normalized growth

C=CCSC[C@@H](N)C(=O)O
inactive: [1] 0.993 | [2] 0.986 | [3] 1.01 | [4] 0.996 | [5] 1 | [6] 0.987 | [7] 0.984 | [8] 1 | [9] 1 | [10] 0.982 | [11] 0.998 | [12] 0.981 | [13] 0.99 | [14] 0.994 | [15] 0.988 | [16] 1.01 | [17] 0.986 | [18] 0.994 | [19] 1.01 | [20] 0.991 | locus YDR195W, strain ref2 0.985 | [21] 1 | [22] 0.987 | [23] 0.997 | [24] 0.996 | [25] 0.996 | [26] 1.01 | [27] 0.999 | [28] 0.992 | [29] 1.01 | [30] 1.01 | [31] 1.03 | [32] 0.986 | [33] 0.992 | [34] 0.999 | [35] 0.986 | [36] 1 | [37] 0.993 | [38] 1 | [39] 1.01 | locus YHR030C, strain SLT2, active compounds read low 0.943 | locus YHR079C, strain IRE1, active compounds read low 0.96 | [40] 0.978 | [41] 0.989 | [42] 1.01 | locus YJL095W, strain BCK1, active compounds read low 0.936 | [43] 0.989 | [44] 0.992 | [45] 0.982 | [46] 1 | [47] 1 | locus YJR066W, strain TOR1, active compounds read low 0.901 | [48] 0.985 | [49] 0.986 | [50] 1.01 | [51] 0.987 | [52] 0.993 | [53] 0.985 | [54] 0.993 | locus YLR113W, strain HOG1, active compounds read low 0.973 | [55] 0.994 | [56] 0.99 | [57] 0.995 | [58] 1.01 | [59] 1.02 | [60] 1.01 | [61] 0.999 | [62] 0.993 | [63] 0.986 | [64] 0.992 | [65] 0.986 | [66] 0.985 | [67] 1 | [68] 0.998 | [69] 1 | locus YNL183C, strain NPR1, active compounds read low 0.914 | [70] 0.991 | [71] 0.995 | [72] 1 | [73] 0.997 | [74] 0.997 | [75] 0.992 | [76] 1 | [77] 1.02 | [78] 1 | locus YOR231W, strain MKK1, active compounds read low 0.968 | [79] 0.996 | [80] 1 | [81] 0.993 | [82] 0.998 | [83] 0.999 | [84] 0.986 | [85] 0.999 | locus YPL256C, strain CLN2, active compounds read low 0.948

C=CCSSSCC=C
inactive: [1] 0.962 | [2] 0.97 | [3] 0.989 | [4] 1 | [5] 0.957 | [6] 0.986 | [7] 0.994 | [8] 0.974 | [9] 0.991 | [10] 0.984 | [11] 1 | [12] 0.98 | [13] 0.973 | [14] 0.984 | [15] 0.97 | [16] 0.987 | [17] 0.988 | [18] 0.965 | [19] 0.984 | [20] 0.937 | locus YDR195W, strain ref2 0.944 | [21] 0.989 | [22] 0.966 | [23] 0.986 | [24] 0.782 | [25] 0.98 | [26] 0.958 | [27] 0.979 | [28] 0.976 | [29] 0.992 | [30] 0.991 | [32] 0.956 | [33] 0.983 | [34] 0.988 | [35] 0.995 | [36] 0.944 | [37] 0.987 | [38] 0.937 | [39] 1 | [40] 0.981 | [41] 0.966 | [42] 0.991 | [43] 0.975 | [44] 0.958 | [45] 0.979 | [46] 0.974 | [47] 0.976 | locus YJL187C, strain SWE1, active compounds read low 0.984 | [48] 0.995 | [49] 0.978 | [50] 0.983 | [51] 0.994 | [52] 0.991 | [53] 0.982 | [54] 0.972 | [55] 0.992 | [56] 0.999 | [57] 0.995 | [58] 0.967 | [59] 0.98 | [60] 0.891 | [61] 0.978 | [62] 1.01 | [63] 0.974 | [64] 0.975 | [65] 0.946 | [66] 0.98 | [67] 0.967 | [68] 0.978 | [70] 0.992 | [72] 0.974 | [73] 0.98 | [74] 0.96 | [75] 0.992 | [76] 0.972 | [77] 1 | [78] 0.949 | [79] 0.984 | [80] 0.941 | [81] 0.964 | [82] 0.979 | [83] 0.988 | [84] 0.976 | [85] 0.995
active: [31] 0.765 | [69] 0.847 | [71] 0.877
